Pf growth 48h = Primary qHTS for delayed death inhibitors of the malarial parasite plastid, 48 hour incubation. P. falciparum luciferase growth in erythrocytes, 48 h. Potency, µM (top dose mostly 28.7 µM), for inactives: top-dose activity change, negative = inhibition, actives largely listed as inhibitors. actives 5.9% (n = 310,000). AID 504832, 2011; note: potency is the fitted concentration of half-maximal effect; % is set by controls: 0 for no effect and ±100 for the full control effect
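Here the parasites carry a stable luciferase gene and grow inside erythrocytes in Albumax-based RPMI medium with compound for one erythrocytic cycle. Activity is scored as loss of luminescent signal.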
SARS PLpro yeast = qHTS of Yeast-based Assay for SARS-CoV PLP; S. cerevisiae expressing SARS-CoV PLpro, growth rescue; Potency, µM (doses to about 32.9 µM), inactives show top-dose activity, positive = growth rescue, actives largely listed as activators; actives 0.19% (n = 330,000); AID 485353, 2010; calls by dose curve; note: potency is the fitted concentration of half-maximal effect; 0% is about no effect; nearly all actives have a fitted effect of over 55% in size
Shiga toxin inh = A qHTS for Small Molecule Inhibitors of Shiga Toxin; Vero cells, Shiga toxin protein synthesis inhibition reporter; inhibition, % at 38.7 µM; AID 2315, 2010; actives 9.2% (n = 290,000); in the data active = inhibition mostly above about 28%, no sharp cut-off; inactive = mostly below about 43%; note: 0% is about no effect
NS1 inh = qHTS Assay for Inhibitors of Influenza NS1 Protein Function; Potency, µM (series often up to 46.1 µM), for the others: top-dose activity, positive = more growth; actives 0.4% (n = 270,000); AID 2326, 2010; calls by dose curve; note: potency is the fitted concentration of half-maximal effect; actives are rising curves; nearly all actives have a fitted effect of over 50% in size
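Read-out: OD600 growth recovery of NS1-expressing budding yeast. Cells grown overnight at 30C in -URA glucose medium, washed, resuspended and diluted 1:100 in 2% galactose assay medium, pH 6.0. Same strain lacking NS1 served as positive control.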
Cycloheximide cs = Cycloheximide Counterscreen for Small Molecule Inhibitors of Shiga Toxin; cell reporter, cycloheximide protein synthesis inhibition counterscreen; max response, %; actives 12% (n = 300,000); AID 2314, 2010; in the data active = max response mostly above about 13%, no sharp cut-off; inactive = mostly below about 14%; note: read at 38.3 µM for the half of the compounds with a filed dose; 0% is about no effect
Pf growth 96h = Primary qHTS for delayed death inhibitors of the malarial parasite plastid, 96 hour incubation; P. falciparum luciferase reporter growth, 96 h; Potency, µM (doses to about 28.7 µM), without a hit: at the highest dose activity change, negative = inhibition, hits mostly inhibitors; actives 6.9% (n = 320,000); note: potency is the fitted concentration of half-maximal effect; % is set by controls: 0 for no effect and ±100 for the full control effect
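Compounds incubated with erythrocytes infected by luciferase-expressing P. falciparum (2% hematocrit, 0.05% parasitemia final) for 96 hours, 37 C in 5% CO2. Growth inhibition scored as decreased luciferase luminescence.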
Starred values were filed as active, the others as inactive. The list is not random: actives were taken first. Their share in the collection is about 21%. Unless noted, calls come from the whole dose curve; as a rule, active = well fitted inhibition curve with a large enough effect; inconclusive = small, poorly fitted or top-dose-only effect, or another doubt; inactive = no such curve, though single readings can be large or run the other way.

For C/C(CC(=O)Nc1cccc(C(F)(F)F)c1)=N/NC(=O)C(=O)NCCO the results were Pf growth 48h 11%, SARS PLpro yeast -1%, Shiga toxin inh 17, NS1 inh 0%, Cycloheximide cs 11 and Pf growth 96h 7%.
Screening Cc1ccc(-c2cn3c(n2)SCC3)cc1 returned Pf growth 48h 230%, SARS PLpro yeast -4%, Shiga toxin inh 141*, Cycloheximide cs 43* and Pf growth 96h 14%.
Screening CSc1nc(SCC(=O)NCC2CCCO2)c2c3c(sc2n1)CN(C)CC3 (stereo not drawn) returned Pf growth 48h inconclusive, SARS PLpro yeast 1%, Shiga toxin inh -2, NS1 inh 0%, Cycloheximide cs 0 and Pf growth 96h inconclusive.
`CN(C)S(=O)(=O)c1cccc(NC(=O)C2Cc3ccccc3CN2C(=O)c2ccccc2)c1` (stereo not drawn) gave Pf growth 48h inconclusive, SARS PLpro yeast 4%, Shiga toxin inh 31, NS1 inh 11%, Cycloheximide cs 7 and Pf growth 96h inconclusive.
Cn1ccc(/C=N/N=C2/NC(=O)CS2)n1 was read as Pf growth 48h -11%, SARS PLpro yeast 3%, Shiga toxin inh -8, NS1 inh -2%, Cycloheximide cs -1 and Pf growth 96h inconclusive.
For O=C(/C=C/c1ccccc1)Nc1ccc2c(c1)C(=O)NC2=O the results were Pf growth 48h 0%, SARS PLpro yeast 1%, Shiga toxin inh 37, NS1 inh 3%, Cycloheximide cs 19* and Pf growth 96h 0%.
Screening Cc1ccc(C)c(NC(=O)CN2C(=O)COc3ccc(S(=O)(=O)N4CCCC4)cc32)c1 returned Pf growth 48h inconclusive, SARS PLpro yeast 2%, Shiga toxin inh -5, NS1 inh -1%, Cycloheximide cs 12 and Pf growth 96h 25%.
Screening CN1C(=O)NC(c2ccc([N+](=O)[O-])cc2)C2=C1CC(C)(C)CC2=O (stereo not drawn) returned Pf growth 48h -11%, SARS PLpro yeast 3%, Shiga toxin inh -12, NS1 inh 4%, Cycloheximide cs -7 and Pf growth 96h inconclusive.
`Cc1ccc(S(=O)(=O)N2CCC(C(=O)NNC(=O)c3ccc(F)cc3)CC2)cc1` gave Pf growth 48h -3%, SARS PLpro yeast 5%, Shiga toxin inh -6, Cycloheximide cs 1 and Pf growth 96h -10%.
Screening CCOC(=O)Cc1csc(NC(=O)CN2CCOCC2)n1 returned Pf growth 48h inconclusive, SARS PLpro yeast 1%, Shiga toxin inh -5, NS1 inh inconclusive, Cycloheximide cs -1 and Pf growth 96h 9.3µM*.
Cc1ccc(NC(=S)NNS(=O)(=O)c2ccc3ccccc3c2)cc1Cl was read as Pf growth 48h 23%, SARS PLpro yeast -3%, Shiga toxin inh -7, Cycloheximide cs -1 and Pf growth 96h -25%.
c1nnc(NC2=NCCC2)s1 was read as SARS PLpro yeast 4%, Shiga toxin inh -14, NS1 inh 4%, Cycloheximide cs -1 and Pf growth 96h -9%.
For CCOC(=O)c1ccc(N2C(=O)C3C(C2=O)C(C(=O)c2ccc(Cl)cc2)N2CCCC32)cc1 (stereo not drawn) the results were Pf growth 48h 13µM*, SARS PLpro yeast -8%, Shiga toxin inh 3, NS1 inh -11%, Cycloheximide cs 2 and Pf growth 96h 17%.
Cc1ccc(NC(=O)CSc2nnc(-c3n[nH]c4ccccc34)n2-c2ccccc2)c(C)c1 was read as Pf growth 48h inconclusive, SARS PLpro yeast 5%, Shiga toxin inh -10, NS1 inh -4%, Cycloheximide cs -2 and Pf growth 96h inconclusive.
For Cc1ccc(-n2c(N)c(S(=O)(=O)c3ccccc3)c3nc4ccccc4nc32)cc1 the results were Pf growth 48h 0%, SARS PLpro yeast 2%, Shiga toxin inh -6, Cycloheximide cs 8 and Pf growth 96h inconclusive.
Screening COc1ccc(C(=O)Nc2nc3ccccc3[nH]2)cc1S(=O)(=O)N1CCCC1 returned Pf growth 48h -27%, SARS PLpro yeast -6%, Shiga toxin inh 75*, NS1 inh 4% and Cycloheximide cs 19*.
`COc1ccc(NC(=O)C2CC(=O)N(C)C(=Nc3ccc4c(c3)OCO4)S2)cc1` (stereo not drawn) gave Pf growth 48h 10µM*, SARS PLpro yeast 3%, Shiga toxin inh -18, NS1 inh -1%, Cycloheximide cs -3 and Pf growth 96h inconclusive.
For COC(=O)[C@H](C)NC(=O)Nc1cc(OC)ccc1OC the results were Pf growth 48h 2%, SARS PLpro yeast 1%, Shiga toxin inh -4, NS1 inh -21%, Cycloheximide cs -1 and Pf growth 96h -12%.
O=C(NCCc1ccccc1)c1ccc2nc(N3CCOCC3)sc2c1 was read as Pf growth 48h 3%, SARS PLpro yeast -2%, Shiga toxin inh 14, NS1 inh -7%, Cycloheximide cs 12* and Pf growth 96h inconclusive.
Screening COc1ccccc1C1CC(c2ccc(Br)cc2)=NN1C(=O)c1cccnc1 (stereo not drawn) returned Pf growth 48h 4.1µM*, SARS PLpro yeast -54%, Shiga toxin inh 3, NS1 inh -5%, Cycloheximide cs 3 and Pf growth 96h 1.9µM*.
COc1ccc(C(=O)OCC(=O)Nc2ccc(OC)c(S(=O)(=O)N3CCCCC3)c2)cc1[N+](=O)[O-] was read as Pf growth 48h -21%, SARS PLpro yeast -1% and Pf growth 96h 7%.
`Cc1nc2c(-c3ccc(F)cc3)c(C)nn2c(C)c1CCC(=O)N1CCOCC1` gave SARS PLpro yeast -3%, Shiga toxin inh -7, NS1 inh 3%, Cycloheximide cs -5 and Pf growth 96h inconclusive.
For CCc1nc(OCC(=O)c2ccccc2)c(C#N)c2c1COC(C)(C)C2 the results were SARS PLpro yeast 15%, Shiga toxin inh -10, NS1 inh 3%, Cycloheximide cs 1 and Pf growth 96h 12µM*.
Cc1c(NC(=O)c2ccco2)cccc1C(=O)NN1C(=O)c2ccccc2C1=O was read as Pf growth 48h 41%, SARS PLpro yeast 1%, Shiga toxin inh 20, Cycloheximide cs -3 and Pf growth 96h 15µM*.
CCOc1ccc(NC(=O)c2ccc(NCC(=O)N3CCCCCC3)cc2)cc1 was read as Pf growth 48h 128%, SARS PLpro yeast -6%, Shiga toxin inh 38, Cycloheximide cs 27* and Pf growth 96h 202%.
For CCCCCCCC/C=C\CCCCCCCC(=O)N[C@H](CO)Cc1ccc(O)cc1 the results were Shiga toxin inh -2 and Cycloheximide cs 7.
COc1ccccc1NC(=S)N(Cc1ccco1)Cc1cc2ccc(C)c(C)c2[nH]c1=O was read as Pf growth 48h 12µM*, SARS PLpro yeast 13%, Shiga toxin inh -3, NS1 inh inconclusive, Cycloheximide cs -2 and Pf growth 96h 150%.
OCC1(CCc2ccccc2)CCCN(CCCc2ccccc2)C1 (stereo not drawn) was read as Pf growth 48h inconclusive, SARS PLpro yeast 3%, Shiga toxin inh -3, NS1 inh 2%, Cycloheximide cs 0 and Pf growth 96h 19%.

Screening data deposited in PubChem BioAssay by National Center for Advancing Translational Sciences (NCATS).
